Here are results for 30 compounds from ChEMBL document CHEMBL3988442, “University of Dundee, Small-Polar-MMV Screening Library” (2021).

The test has as its target T1, Methionyl-tRNA synthetase, putative (Leishmania donovani (strain BPK282A1)) (UniProt E9BF75).
T1 sequence (whole entry): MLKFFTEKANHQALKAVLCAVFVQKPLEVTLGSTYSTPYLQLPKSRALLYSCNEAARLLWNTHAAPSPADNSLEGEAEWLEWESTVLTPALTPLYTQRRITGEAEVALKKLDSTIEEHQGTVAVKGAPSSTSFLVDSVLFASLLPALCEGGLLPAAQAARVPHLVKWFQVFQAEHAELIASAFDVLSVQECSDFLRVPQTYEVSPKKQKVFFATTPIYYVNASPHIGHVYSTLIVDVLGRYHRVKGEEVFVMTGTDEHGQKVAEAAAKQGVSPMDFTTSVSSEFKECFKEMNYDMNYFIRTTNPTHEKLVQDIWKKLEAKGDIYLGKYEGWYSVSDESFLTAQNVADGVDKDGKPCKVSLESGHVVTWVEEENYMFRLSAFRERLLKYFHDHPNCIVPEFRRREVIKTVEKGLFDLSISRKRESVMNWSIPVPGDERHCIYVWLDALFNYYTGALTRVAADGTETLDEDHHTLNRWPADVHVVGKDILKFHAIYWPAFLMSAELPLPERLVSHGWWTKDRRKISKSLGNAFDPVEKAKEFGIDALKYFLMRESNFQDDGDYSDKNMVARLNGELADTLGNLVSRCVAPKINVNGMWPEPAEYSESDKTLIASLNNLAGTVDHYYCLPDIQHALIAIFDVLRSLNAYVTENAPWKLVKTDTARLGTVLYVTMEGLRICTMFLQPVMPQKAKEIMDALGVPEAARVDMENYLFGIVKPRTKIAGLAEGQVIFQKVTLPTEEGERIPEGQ
The experiment in a line: Leishmania donovani Methionine tRNA synthetase (LdMetRS):v7. Dose response assay. It is filed as functional. The arrangement: conc 80 nM, time 150 minutes.

For the compound `COCCN(Cc1cnn(C)c1)c1nc(C)nc2sccc12`, the PXC50 is less than 4 (MAX_EFFECT 10.70496084) and less than 4 (MAX_EFFECT 11.48825065).

As for `Cc1nc(N2CCC3(CC2)OCCO3)c2c(-c3cccs3)csc2n1`, the PXC50 was less than 4 (MAX_EFFECT 10.43256997) and less than 4 (MAX_EFFECT 13.35012594).

With `OB1OCc2ccccc21`, the PXC50 is, setting by setting: (MAX_EFFECT 10.0456621) less than 4; (MAX_EFFECT -0.566037736) less than 4.

The compound `Cc1nc(N2CCNC(=O)CC2C)c2c(-c3ccccc3)csc2n1` (stereo not given) came in with a PXC50 (MAX_EFFECT 10.43256997) of less than 4 and a PXC50 (MAX_EFFECT 12.34256927) of less than 4.

`CCN(CC)c1ccc2ccc(C(=O)NC3CCCC3)cn12`: the PXC50 runs as follows: (MAX_EFFECT 33.58778626) less than 4; (MAX_EFFECT 39.03508772) less than 4.

For `CN(C)CCNC(=O)c1ccc2ccc(N3CCN(S(C)(=O)=O)CC3)n2c1`, the PXC50 runs as follows: (BOTTOM 0.033, HILLSLOPE 2.605738827, MAX_EFFECT 55.98086124, TOP 56.52145989) 4.84; (BOTTOM -2.072944034, HILLSLOPE 2.61914663, MAX_EFFECT 60.32906764, TOP 62.06864911) 4.75.

Consider `Cc1nc(N[C@H](C(=O)O)C(C)C)c2c3c(sc2n1)CCCC3`, for which the PXC50 by setting is: (MAX_EFFECT 7.978723404) less than 4; (MAX_EFFECT 8.29015544) less than 4.

Consider `Cc1cc(N)n(-c2nc(C)nc3sc4c(c23)CCCC4)n1`, for which the PXC50 is, setting by setting: (MAX_EFFECT 11.22994652) less than 4; (MAX_EFFECT 12.02185792) less than 4.

For the compound `CCOC(=O)N1CCN(c2nc(CCN)nc3sc(C)c(C)c23)CC1`, the PXC50 (BOTTOM 0.0282, HILLSLOPE 1.091908383, MAX_EFFECT 72.32375979, TOP 100.0) came out at 4.33 and the PXC50 (BOTTOM 1.098813228, HILLSLOPE 1.170601195, MAX_EFFECT 79.37336815, TOP 100.0) worked out at 4.4.

Consider `FC(F)(F)c1nc(N2CCOCC2)nc2c1CCCCC2`, for which the PXC50 (MAX_EFFECT 7.808564232) was less than 4 and the PXC50 (MAX_EFFECT 8.396946565) was less than 4.

As for `COc1cc2ccc(N3CCN(S(C)(=O)=O)CC3)n2cc1C(=O)NC1CCCC1`, the PXC50 was found to be 4.71 (BOTTOM 1.185639049, HILLSLOPE 1.624291099, MAX_EFFECT 57.89473684, TOP 63.90970976) and 4.35 (BOTTOM -1.038445777, HILLSLOPE 1.129445656, MAX_EFFECT 51.04166667, TOP 100.0).

On to `OB1OC(CN2CCOCC2)c2ccccc21` (stereo not given), for which the PXC50 (MAX_EFFECT 9.245283019) was less than 4 and the PXC50 (MAX_EFFECT 9.589041096) was less than 4.

For `O=C(C1CCC1)N1CCC(c2ncc3c(n2)CCNC3)CC1`, the PXC50 by setting is: (MAX_EFFECT 30.83900227) less than 4; (MAX_EFFECT 33.27102804) less than 4.

On to `Cc1nc(NC(Cc2ccccc2)C(=O)O)c2c3c(sc2n1)CCCC3` (stereo not given), for which the PXC50 reads like this: (MAX_EFFECT 23.07692308) less than 4; (MAX_EFFECT 25.24509804) less than 4.

`Cc1nc(N2CCC(C(N)=O)CC2)c2c3c(sc2n1)CC(C)CC3` (stereo not given): the PXC50 reads like this: (MAX_EFFECT 5.852417303) less than 4; (MAX_EFFECT 9.319899244) less than 4.

For `CC(=O)N1CCN(CC2OB(O)c3ccccc32)CC1` (stereo not given), the PXC50 runs as follows: (MAX_EFFECT 12.26415094) less than 4; (MAX_EFFECT 15.06849315) less than 4.

In the case of `Cc1nc(N2CCN(C(=O)C3CC3)CC2)c2c3c(sc2n1)CC(C)CC3` (stereo not given), the PXC50 was less than 4 (MAX_EFFECT 43.2160804) and less than 4 (MAX_EFFECT 47.91154791).

Turning to `Nc1noc2ccc(-c3cnc4ccc(NCC5CC5)nn34)cc12`, the PXC50 (MAX_EFFECT 32.56997455) was less than 4 and the PXC50 (MAX_EFFECT 37.71929825) is less than 4.

The compound `O=c1nc(NCCCNCc2cc(Br)cc(Br)c2)[nH]c2ccsc12` gave a PXC50 (BOTTOM 2.299047881, HILLSLOPE 2.649797199, MAX_EFFECT 103.7296037, TOP 100.0081261) of 6.16 and a PXC50 (BOTTOM 10.20336465, HILLSLOPE 2.013529983, MAX_EFFECT 101.8604651, TOP 99.90152213) of 6.19.

For the compound `Cc1nc(NCCCC(=O)O)c2c3c(sc2n1)CCCC3`, the PXC50 reads like this: (MAX_EFFECT 9.823677582) less than 4; (MAX_EFFECT 10.43256997) less than 4.

With `O=C(c1ccc2ccc(N3CCN(CC4CC4)CC3)n2c1)N1CCCO1`, the PXC50 runs as follows: (MAX_EFFECT 19.44444444) less than 4; (MAX_EFFECT 22.0657277) less than 4.

The compound `Nc1nc(CSc2ccccn2)nc2sc3c(c12)CCCCC3` registered a PXC50 (MAX_EFFECT 34.13333333) of less than 4 and a PXC50 (MAX_EFFECT 39.15343915) of less than 4.

`Cc1nc(NC(CC(C)C)C(=O)O)c2c3c(sc2n1)CCCC3` (stereo not given): the PXC50 is, setting by setting: (MAX_EFFECT 16.83673469) less than 4; (MAX_EFFECT 16.91919192) less than 4.

Turning to `Cn1ncc2c(OCCO)nc(Nc3ccc(F)c(F)c3)nc21`, the PXC50 is, setting by setting: (MAX_EFFECT 18.30188679) less than 4; (MAX_EFFECT 21.91780822) less than 4.

Take `CCC(CO)Nc1nc(CSc2ccccc2)nc2sc3c(c12)CCC3` (stereo not given): the PXC50 runs as follows: (MAX_EFFECT 27.86885246) less than 4; (MAX_EFFECT 29.94652406) less than 4.

For the compound `COCCN1CCN(c2ccc3ccc(C(=O)NC4CC4)cn23)CC1`, the PXC50 was less than 4 (MAX_EFFECT 43.53741497) and less than 4 (MAX_EFFECT 48.22429907).

On to `O=C(NC1CCCC1)c1ccc2ccc(N3CCOCC3)n2c1`, for which the PXC50 (BOTTOM 3.55073469, HILLSLOPE 1.692539638, MAX_EFFECT 59.05660377, TOP 61.76844647) amounted to 4.9 and the PXC50 (BOTTOM 4.599152337, HILLSLOPE 2.687600256, MAX_EFFECT 55.70776256, TOP 54.83275802) came out at 4.96.

As for `Cc1sc2nc(C(F)(F)F)nc(N3CCN(C)CC3)c2c1C`, the PXC50 is less than 4 (MAX_EFFECT 6.788511749) and less than 4 (MAX_EFFECT 7.049608355).

Consider `Cc1nc(NCCS(N)(=O)=O)c2c(-c3ccccc3)csc2n1`, for which the PXC50 by setting is: (MAX_EFFECT 6.870229008) less than 4; (MAX_EFFECT 12.34256927) less than 4.

For the compound `Nc1noc2ccc(-c3cnc4ccc(Cl)nn34)cc12`, the PXC50 was less than 4 (MAX_EFFECT 1.526717557) and less than 4 (MAX_EFFECT 4.824561404).
